A short description of assay [1]: liver-stage malaria parasite growth inhibition, primary screen, cell-based, HepG2, luciferase luminescence, HepG2 viability (AID 624349).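 Also: 100% = mean of DMSO negative control wells on the same plate.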 The conditions noted are these: P. berghei liver stage in HepG2, luciferase luminescence, concentration not given here; parasite load remaining: stronger effect = lower value; viability: measured here: HepG2 viability without parasites.
Assay [2] is described as follows: stimulators of nuclear beta-catenin in C2C12, primary screen, imaging, WNT3A-conditioned medium, mouse C2C12, NPC library (AID 1117326; in the data active = nuclear beta-catenin stimulation mostly above about 4.2%, no sharp cut-off; inactive = mostly below about 10%). Particulars: stronger effect = higher value.

These results are taken from PubChem BioAssay.

“And” between values parts separate entries of the source, which are not always exact repeats. Equal values may be shown once. The source made the active and inactive calls. Rule as the data show it, unless noted: active = parasite load remaining mostly below about 12% (no sharp cut-off); inactive = mostly above about 10%.

Turning to `C[C@H](N)[C@H](O)c1cccc(O)c1`, in assay [1], the parasite load remaining is 9.16% (inactive) and 99.4% (inactive) and 51.4% (inactive); the viability is 46.8% and 91.2% and 209%. In assay [2] (at 10 µM), the nuclear beta-catenin stimulation was -0.7% (inactive). For the same compound, the nuclear beta-catenin stimulation in assay [2] (stimulation, at 2 µM) is -0.1%.

As to `CC(N)CCCC(C)(C)O` (stereo unspecified), in assay [1], the parasite load remaining is 31.8% (inactive) and 120% (inactive) and 114% (inactive). In addition, the viability in assay [1] is 50.3% and 90.2% and 93.5%. The nuclear beta-catenin stimulation in assay [2] (at 10 µM) was 2.3% (inactive); in assay [2] (stimulation, at 2 µM), 1.6%.

As to `C/C=C/c1ccc(OC)cc1`, in assay [1], the parasite load remaining is 163% (inactive) and 38.2% (inactive) and 65% (inactive); the viability is 88.5% and 100% and 126%. Moreover, the nuclear beta-catenin stimulation in assay [2] (at 10 µM) is -1.7% (inactive). Moreover, the nuclear beta-catenin stimulation in assay [2] (stimulation, at 2 µM) amounted to 2.3%.

In the case of `Cc1c(Nc2ncccc2C(=O)O)cccc1C(F)(F)F`, in assay [1], the parasite load remaining was 99.9% (inactive) and 46.5% (inactive); the viability was 95.4% and 105%. Further, in assay [2] (at 10 µM), the nuclear beta-catenin stimulation was 4.9% (inactive). The nuclear beta-catenin stimulation in assay [2] (stimulation, at 2 µM) was -0.2%.

Turning to `Cc1cc(C)cc(OCC2CNC(=O)O2)c1` (stereo unspecified), the parasite load remaining in assay [1] was 135% (inactive) and 58.1% (inactive). Further, in assay [1], the viability is 90% and 111%. Further, the nuclear beta-catenin stimulation is -0.1% (inactive) in assay [2] (at 10 µM) and 0.2% in assay [2] (stimulation, at 2 µM).

With `CCN(CC)Cc1cc(Nc2ccnc3cc(Cl)ccc23)ccc1O`, in assay [1], the parasite load remaining is 2.94% (inactive) and 43.6% (inactive); the viability was 35.5% and 83.9%. The nuclear beta-catenin stimulation in assay [2] (at 10 µM) was 0.5% (inactive). For the same compound, the nuclear beta-catenin stimulation in assay [2] (stimulation, at 2 µM) was -1.5%.

Regarding `CC(Cc1cccc(C(F)(F)F)c1)NCCOC(=O)c1ccccc1` (stereo unspecified), in assay [1], the parasite load remaining is 112% (inactive) and 111% (inactive) and 72.4% (inactive); the viability is 102% and 77% and 73.5%. Moreover, the nuclear beta-catenin stimulation in assay [2] (at 10 µM) is 2.3% (inactive). In assay [2] (stimulation, at 2 µM), the nuclear beta-catenin stimulation is 3.6%.

With `CC(=O)Nc1ccc(O)cc1`, in assay [1], the parasite load remaining is 99.6% (inactive) and 108% (inactive) and 46.1% (inactive); the viability was 106% and 78.8% and 112%. Further, in assay [2] (at 10 µM), the nuclear beta-catenin stimulation is -0.4% (inactive). Further, the nuclear beta-catenin stimulation in assay [2] (stimulation, at 2 µM) was -0.2%.

As for `CCCCOc1ccc(CC(=O)NO)cc1`, in assay [1], the parasite load remaining is 13.5% (inactive) and 151% (inactive) and 84.2% (inactive); the viability is 47.8% and 71.4% and 91%. The nuclear beta-catenin stimulation in assay [2] (at 10 µM) was 0% (inactive). Moreover, the nuclear beta-catenin stimulation in assay [2] (stimulation, at 2 µM) turned out to be 0.3%.

Take `COC(=O)N/N=C/c1c[n+]([O-])c2ccccc2[n+]1[O-]`: in assay [1], the parasite load remaining is 174% (inactive) and 86.3% (inactive) and 64.3% (inactive). In addition, in assay [1], the viability is 93.9% and 108% and 125%. The nuclear beta-catenin stimulation in assay [2] (at 10 µM) is 1.7% (inactive); in assay [2] (stimulation, at 2 µM), 5.8%.

Take `Nc1ccc(C(=O)NCC(=O)O)cc1`: in assay [1], the parasite load remaining is 103% (inactive) and 157% (inactive) and 40.5% (inactive); the viability is 101% and 82% and 89.7%. In addition, the nuclear beta-catenin stimulation in assay [2] (at 10 µM) is 0.5% (inactive). In assay [2] (stimulation, at 2 µM), the nuclear beta-catenin stimulation is 1.4%.

As for `C[C@@H]1C[C@H]2[C@@H]3C[C@H](F)C4=CC(=O)C=C[C@]4(C)[C@@]3(F)[C@@H](O)C[C@]2(C)[C@@]1(O)C(=O)CO`, the parasite load remaining in assay [1] is 102% (inactive). The viability in assay [1] was found to be 99.8%. In addition, the nuclear beta-catenin stimulation in assay [2] (at 10 µM) is -0.8% (inactive); in assay [2] (stimulation, at 2 µM), 0.3%.

As for `CCCCCCCCCCCCCCCCOP(=O)([O-])OCC[N+](C)(C)C`, in assay [1], the parasite load remaining was 146% (inactive) and 43% (inactive); the viability was 78.6% and 106%. Moreover, in assay [2] (at 10 µM), the nuclear beta-catenin stimulation was -0.6% (inactive). Besides, the nuclear beta-catenin stimulation in assay [2] (stimulation, at 2 µM) amounted to 1.9%.

Regarding `CC(C)(Oc1ccc(Cl)cc1)C(=O)O`, in assay [1], the parasite load remaining was 91.8% (inactive) and 94% (inactive); the viability is 98.7% and 75.8%. For the same compound, the nuclear beta-catenin stimulation in assay [2] (at 10 µM) was 1.8% (inactive). Also, the nuclear beta-catenin stimulation in assay [2] (stimulation, at 2 µM) turned out to be 2.1%.

With `O=C(O)c1cc(O)c(O)c(O)c1`, in assay [1], the parasite load remaining was 50.3% (inactive). Also, the viability in assay [1] amounted to 100%. Also, the nuclear beta-catenin stimulation in assay [2] (at 10 µM) is 1% (inactive); in assay [2] (stimulation, at 2 µM), -0.2%.

Take `CC(=O)Nc1ccc(S(=O)(=O)Nc2ccc([N+](=O)[O-])cc2)cc1`: the parasite load remaining in assay [1] is 152% (inactive) and 62.3% (inactive). The viability in assay [1] is 92.2% and 117%. For the same compound, the nuclear beta-catenin stimulation was 1.1% (inactive) in assay [2] (at 10 µM) and 1.4% in assay [2] (stimulation, at 2 µM).

For the compound `O=C(CCBr)N1CCN(C(=O)CCBr)CC1`, in assay [1], the parasite load remaining was 146% (inactive) and 41.7% (inactive); the viability was 86.4% and 105%. Besides, the nuclear beta-catenin stimulation in assay [2] (at 10 µM) was 1.4% (inactive). Also, in assay [2] (stimulation, at 2 µM), the nuclear beta-catenin stimulation is 1.7%.

Turning to `CCCCC(CC)CN=C(N)NC(N)=NCCCCCCN=C(N)NC(N)=NCC(CC)CCCC` (stereo unspecified), in assay [1], the parasite load remaining is -0.04% (inactive) and -6.78% (inactive); the viability was 41.3% and 33.2%. The nuclear beta-catenin stimulation in assay [2] (at 10 µM) was -3.7% (inactive). Moreover, the nuclear beta-catenin stimulation in assay [2] (stimulation, at 2 µM) is -1.8%.

For `Cc1c(N(C)CS(=O)(=O)O)c(=O)n(-c2ccccc2)n1C`, in assay [1], the parasite load remaining is 109% (inactive) and 141% (inactive) and 63.8% (inactive); the viability is 100% and 88.3% and 95.6%. Besides, the nuclear beta-catenin stimulation in assay [2] (at 10 µM) was -0.4% (inactive). For the same compound, in assay [2] (stimulation, at 2 µM), the nuclear beta-catenin stimulation was determined as 0.9%.

Take `Nc1ccc(C(=O)Oc2ccccc2)c(O)c1`: in assay [1], the parasite load remaining was 67.6% (inactive) and the viability was determined as 172%. The nuclear beta-catenin stimulation in assay [2] (at 10 µM) was 0.2% (inactive). Besides, the nuclear beta-catenin stimulation in assay [2] (stimulation, at 2 µM) came out at 2.9%.

As for `Cc1cc2nc3c(=O)[nH]c(=O)nc-3n(C[C@H](O)[C@H](O)[C@H](O)CO)c2cc1C`, in assay [1], the parasite load remaining is 147% (inactive) and the viability turned out to be 99.8%. Further, the nuclear beta-catenin stimulation in assay [2] (at 10 µM) is 4.5% (inactive). For the same compound, the nuclear beta-catenin stimulation in assay [2] (stimulation, at 2 µM) came to 2.2%.

With `CC(=O)NCCCCCC(=O)O`, the parasite load remaining in assay [1] was 132% (inactive). Also, the viability in assay [1] amounted to 98.6%. Also, the nuclear beta-catenin stimulation is 0.2% (inactive) in assay [2] (at 10 µM) and 0.7% in assay [2] (stimulation, at 2 µM).

As for `CC(=O)Nc1ccc(OCC(O)CNC(C)C)cc1` (stereo unspecified), the parasite load remaining in assay [1] is 80.4% (inactive) and 87% (inactive) and 55.4% (inactive). Also, the viability in assay [1] is 110% and 75.8% and 108%. Besides, the nuclear beta-catenin stimulation in assay [2] (at 10 µM) is 0.5% (inactive); in assay [2] (stimulation, at 2 µM), 1.7%.

For the compound `CC(N)C(=O)OC(C)(C)Cc1ccc(Cl)cc1` (stereo unspecified), in assay [1], the parasite load remaining is 159% (inactive) and the viability was 87.1%. Further, the nuclear beta-catenin stimulation in assay [2] (at 10 µM) is 8% (inactive). In addition, the nuclear beta-catenin stimulation in assay [2] (stimulation, at 2 µM) worked out at 3.3%.

As a reminder, the viability is a read-out of living cells in per cent, often relative to untreated cells.
